The values below come from PubChem BioAssay.

Calls of active or inactive are those of the source. Unless noted, the rule behind the calls is not given here.

For test [1], the system named is XIP peptide (Xip251-270) binding. Put plainly: small-molecule binders of XIP peptide, primary screen, biochemical, small-molecule microarray, fluorescence 635/667 nm, 0.1 µg/mL protein (AID 1182). The conditions noted are these: fluorescent protein binding, 635 nm, higher = more signal, called active from +8 up or from −8 down.
For a further test, the system named is XIP peptide (Xip251-270). Put plainly: small-molecule binders of XIP peptide, primary screen, biochemical, small-molecule microarray, fluorescence 635/667 nm, 0.5 µg/mL protein (AID 1183). Conditions: small-molecule microarray binding, fluorescence 635 nm; higher = more signal.
A short description of test [2]: Plasmodium falciparum growth inhibition, primary screen, strain 3D7, DAPI fluorescence, 100 nL (AID 1184).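 Note: parasites grown inside human red blood cells in medium with human serum.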 The conditions noted are these: P. falciparum 3D7 growth, 3 d, higher = more signal.
For test [3], the target named is Homeobox protein Hox-A13 (Mus musculus) (UniProt Q62424). Put plainly: inhibitors of HoxA13-DNA binding, primary screen, biochemical, fluorescence polarization, labeled oligonucleotide (AID 1185). Conditions: 15 min, higher = more signal, called active from +8 up or from −8 down. (In fluorescence polarisation assays a small probe gives low polarisation when free and higher when bound to something large.)

The nature of test [4]: inhibitors of hydroxyurea-induced Chk1 phosphorylation, primary screen, imaging, HeLa, phospho-Chk1 antibody, percent positive cells (AID 1186). The conditions noted are these: hydroxyurea-induced phospho-Chk1 immunofluorescence imaging, higher = more signal.
A short description of test [5]: inhibitors of hydroxyurea-induced Chk1 phosphorylation, primary screen, imaging, HeLa, phospho-Chk1 nuclear intensity (AID 1187). Conditions: hydroxyurea-induced phospho-Chk1 immunofluorescence imaging, higher = more signal.

Homeobox protein Hox-A13 (Mus musculus), sequence (Q62424 whole entry, looked up): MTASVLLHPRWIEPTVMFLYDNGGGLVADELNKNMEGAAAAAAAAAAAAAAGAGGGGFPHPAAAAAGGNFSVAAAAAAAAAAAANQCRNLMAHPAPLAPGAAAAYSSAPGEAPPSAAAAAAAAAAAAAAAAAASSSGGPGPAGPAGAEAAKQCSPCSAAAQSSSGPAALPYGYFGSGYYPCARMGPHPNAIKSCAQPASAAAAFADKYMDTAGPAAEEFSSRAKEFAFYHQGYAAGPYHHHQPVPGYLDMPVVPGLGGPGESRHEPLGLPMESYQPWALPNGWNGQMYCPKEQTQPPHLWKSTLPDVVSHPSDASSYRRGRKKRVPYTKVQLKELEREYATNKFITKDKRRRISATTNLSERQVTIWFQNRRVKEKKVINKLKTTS

As to `O=C1c2ccccc2[C@](Cc2ccccc2I)(C(=O)NC2CC2)[C@H](c2ccc(CO)cc2)N1Cc1ccccc1C(F)(F)F`, the composite z-score in test [1] is 0.135 (inactive); in the test on XIP peptide (Xip251-270), 0.59. The z-score is -1.89 in test [2], -4.02 (inactive) in test [3], -0.0771 (inactive) in test [4] and -0.189 (inactive) in test [5].

As for `O=C(CS)NCCCCCNC(=O)[C@@H]1C[C@@H]2C(=O)N[C@@H](Cc3ccccc3)C(=O)N2[C@@H]1c1cccc(OCCO)c1`, the composite z-score in test [1] was 0.74 (inactive); with XIP peptide (Xip251-270) it was 0.77. Further, the z-score in test [2] was -0.0054; in test [3], -2.89 (inactive); in test [4] it was 0.341 (inactive); in test [5] it was 0.581 (inactive).

As to `C[C@]1(C(=O)O)c2ccccc2C(=O)N(Cc2ccc(OC(F)(F)F)cc2)[C@H]1c1ccc(CO)cc1`, the composite z-score in test [1] was -0.336 (inactive); with XIP peptide (Xip251-270), -1.05. The z-score in test [2] is 0.465; in test [3], -4.09 (inactive); in test [4] it was -0.159 (inactive); in test [5], -0.344 (inactive).

Turning to `COC(=O)[C@@]1(Cc2ccc(F)cc2)[C@H]2c3cc(C(=O)N4CCCC4)n(CC4CC4)c3C[C@H]2CN1C(=O)c1ccccc1`, the composite z-score in test [1] was 1.84 (inactive); with XIP peptide (Xip251-270), 0.245. The z-score is -1.36 in test [2], -4.69 (inactive) in test [3], 0.396 (inactive) in test [4] and 0.0021 (inactive) in test [5].

`CCOC(=O)C[C@H]1[C@H](OC(=O)c2ccc(C(=O)c3ccccc3)cc2)[C@@H](NC(=O)CC(C)C)c2cc(OCCCO)ccc2N1C(=O)Cc1ccc(OC)cc1`: the results for the composite z-score (in test [1]; with XIP peptide (Xip251-270)) were 0.595 (inactive) and 0.396, respectively. Besides, the z-score in test [2] was -0.241; in test [3], -3.06 (inactive); in test [4] it was 0.291 (inactive); in test [5] it was -0.261 (inactive).

On to `C=CCC(OC(C)=O)[C@@H]1[C@@H](N(Cc2cc3ccccc3o2)C(=O)c2ccc(-c3ccccc3)cc2)c2cc(OCCCO)ccc2N1C(=O)Cc1ccc(OC)cc1` (some centres not stated), for which the composite z-score is 0.112 (inactive) in test [1] and 0.0332 in the test with XIP peptide (Xip251-270). Further, the z-score was -0.846 in test [2], -1.8 (inactive) in test [3], 0.754 (inactive) in test [4] and 0.0035 (inactive) in test [5].

Take `CCOC(=O)C[C@H]1[C@H](OC(=O)c2ccccc2-c2ccccc2)[C@@H](NC(=O)c2ccccc2)c2cc(OCCCO)ccc2N1C(=O)c1ccccc1`: the composite z-score in test [1] is -0.101 (inactive); in the test on XIP peptide (Xip251-270) it was -0.127. Also, the z-score in test [2] was -1.39; in test [3] it was -4.85 (inactive); in test [4] it was 0.972 (inactive); in test [5], 0.528 (inactive).

For the compound `O=C1N[C@@H](Cc2ccccc2)C(=O)N2[C@@H]1C[C@@H](C(=O)O)[C@H]2c1ccc(O)cc1`, the composite z-score in test [1] was 0.24 (inactive); in the test with XIP peptide (Xip251-270), 0.649. Also, the z-score in test [2] was -0.394; in test [3], -2.41 (inactive); in test [4], -0.0256 (inactive); in test [5] it was 0.0853 (inactive).

With `O=C1O[C@H](c2ccccc2)[C@H](c2ccccc2)N2[C@H]1[C@@H](C(=O)O)[C@]1(C(=O)Nc3ccc(C#CC4(O)CCCCCC4)cc31)[C@H]2c1ccc(O)cc1`, the composite z-score in test [1] is -0.203 (inactive); in the test with XIP peptide (Xip251-270), 0.194. The z-score in test [2] was 0.361; in test [3] it was -6.61 (inactive); in test [4], -0.308 (inactive); in test [5], -0.307 (inactive).

For `COc1ccc(C(O)C2C=CC3C(=O)N(c4ccccc4)C(=O)C3N2Nc2ccccc2)cc1` (configuration not stated), the composite z-score in test [1] was 0.348 (inactive); with XIP peptide (Xip251-270), 0.572. Also, the z-score in test [2] was 0.913; in test [3], -3.76 (inactive); in test [4] it was 0.0679 (inactive); in test [5], -0.392 (inactive).

As to `CN(C)CCCC[C@@H]1NC(=O)[C@@H]2C[C@H](C(=O)O)[C@H](c3cccc(OCCO)c3)N2C1=O`, the composite z-score in test [1] was 1.02 (inactive); in the test on XIP peptide (Xip251-270), 0.0695. In addition, the z-score in test [2] was -0.286; in test [3], -3.07 (inactive); in test [4], 0.043 (inactive); in test [5], 0.313 (inactive).

For `C[C@]1(C(=O)NCC(F)(F)F)c2ccccc2C(=O)N(Cc2ccccc2)[C@H]1c1ccc(CO)cc1`, the composite z-score in test [1] is 0.636 (inactive); in the test with XIP peptide (Xip251-270), -0.0904. Moreover, the z-score is 0.169 in test [2], -4.07 (inactive) in test [3], -0.301 (inactive) in test [4] and -0.232 (inactive) in test [5].

With `CCCCCN1CC=CC23O[C@@H]4/C=C\CCC(C)OC(=O)C4[C@H]2C(=O)N(CCCCCCO)[C@@H]3C1=O` (some centres not stated), the composite z-score in test [1] is 0.185 (inactive); in the test on XIP peptide (Xip251-270), 0.459. The z-score is 0.162 in test [2], -4.71 (inactive) in test [3], -0.0032 (inactive) in test [4] and 0.453 (inactive) in test [5].

Turning to `COC(=O)[C@@]1(Cc2ccc(F)cc2)[C@H]2c3cc(C(=O)N(C)C)n(Cc4c(CO)[nH]cc(C)c4=O)c3C[C@H]2CN1C(=O)c1ccccc1`, the composite z-score was 0.493 (inactive) in test [1] and -0.0903 in the test on XIP peptide (Xip251-270). In addition, the z-score in test [2] was -1.81; in test [3], -5.02 (inactive); in test [4], 0.815 (inactive); in test [5], 0.493 (inactive).

For `NC(=O)N1C(=O)C2C(C1=O)C1C=C(CCCO)C2C(C2CC2)N1Cc1cccc(OC(F)(F)F)c1` (configuration not stated), the figures for the composite z-score (in test [1]; in the test with XIP peptide (Xip251-270)) were 0.198 (inactive) and -0.341, respectively. The z-score in test [2] was 1.17; in test [3], -8.76 (active); in test [4] it was 0.791 (inactive); in test [5], 0.384 (inactive).

With `CC(C)C[C@@H]1NC(=O)CNC(=O)[C@@]23C(=O)N[C@@H](Cc4ccccc4)C2[C@H](C)[C@@]2(C)O[C@H]2C3/C=C/C/C=C\CNC1=O` (some centres not stated), the composite z-score in test [1] is 0.408 (inactive); in the test on XIP peptide (Xip251-270), 0.767. Besides, the z-score is 0.0276 in test [2], -6.42 (inactive) in test [3], -0.284 (inactive) in test [4] and 0.0034 (inactive) in test [5].

For the compound `CN(C)C(=O)[C@]1(CCS(=O)(=O)c2ccccc2)N=C(c2ccc(OCCCO)cc2)O[C@@H]1c1ccccc1`, the composite z-score was 0.428 (inactive) in test [1] and 0.701 in the test on XIP peptide (Xip251-270). Moreover, the z-score in test [2] was -1.96; in test [3], -5.77 (inactive); in test [4] it was -0.161 (inactive); in test [5], 0.0689 (inactive).
